Screening data from PubChem BioAssay.
Compounds with a hit are over-represented: about 2.9% of the library has one in this group of screens.
MEKK3 PB1 HTS: modulators of MEKK3-MEK5 PB1 binding, primary screen, biochemical, wildtype MEKK3, multiplex bead flow cytometry, Alexa488-MEK5. Mitogen-activated protein kinase kinase kinase 3 (Homo sapiens), Q99759. bead-based flow cytometry, Alexa488-MEK5 binding to MEKK3; actives lie on both sides; 0 = blocked by unlabeled MEK5, 100 = vehicle. binding response (% of control), % at 10 µM. 290,000 compounds, 1.4% hits. AID 1529, 2009;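 active = binding response more than 3 SD above or below the average of its plate-row segment, actives on both sides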;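 note: Alexa488 bead fluorescence after subtracting the streptavidin-only scavenger bead signal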
MEKK2mut PB1 HTS: MEK5 binding signal on mutant MEKK2 PB1, primary screen, biochemical, multiplex bead flow cytometry, Alexa488-MEK5; Alexa488-MEK5 binding to MEKK2 mutant; percent response, % at 10 µM; 290,000 compounds, 0.35% hits; in the data active = percent response above about 24%, passing the limit was not always enough
CRFR2-BP antag: antagonists of CRF-BP/CRF-R2 complex, primary screen, cell-based, HEK293, calcium dye fluorescence, uHTS. CRF-induced calcium fluorescence. AID 588475, 2011. inhibition, % at 11.8 µM. 350,000 compounds, 0.59% hits;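 active = inhibition of the ligand-induced calcium signal above about 50% at the single tested concentration, limit read from the data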
MEKK2 WT-MEK5: modulators of MEK5 binding to wildtype MEKK2, primary screen, biochemical, multiplex bead flow cytometry, Alexa488-MEK5 | Mitogen-activated protein kinase kinase kinase 2 (Homo sapiens), Q9Y2U5 | Alexa488-MEK5 binding to MEKK2 WT; actives lie on both sides | binding response (% of control), % at 10 µM | 290,000 compounds, 1.1% hits; in the data active = binding response below about 67% or above about 130%
CRFBP-R2 agonist: agonists of CRF-BP/CRF-R2 complex, primary screen, cell-based, HEK293, calcium dye fluorescence, uHTS; CRF-binding protein / CRF receptor 2 complex (human); calcium dye fluorescence (FLIPR); percent of saturating CRF peptide response; activation, % at 13.2 µM; 350,000 compounds, 0.46% hits; AID 588473, 2011;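 active = activation of at least 50%, plus an integration ratio under a set limit after plate pattern correction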;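 note: plate controls were neutral control wells without compound for no effect and CRF at EC100 for full effect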
ABCB6 inh MLPCN: ABCB6 transporter inhibitors, primary screen, K562-ABCB6 cells, flow cytometry, MLPCN library; ATP-binding cassette sub-family B member 6 (Homo sapiens), Q9NP58; 360,000 compounds, 0.19% hits; fluorescence ratio to DMSO, % at 10 µM; AID 602162, 2011; K562-ABCB6 porphyrin accumulation, 1 h; stronger effect = lower value;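 active = fluorescence ratio to DMSO below 75%, the collection mean minus 3 SD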;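 note: signal is porphyrin accumulated inside mitochondria; 100% equals median channel fluorescence of DMSO control wells; lower ratio means ABCB6 inhibition with less porphyrin fluorescence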
Target sequence (Q9NP58 whole entry, looked up): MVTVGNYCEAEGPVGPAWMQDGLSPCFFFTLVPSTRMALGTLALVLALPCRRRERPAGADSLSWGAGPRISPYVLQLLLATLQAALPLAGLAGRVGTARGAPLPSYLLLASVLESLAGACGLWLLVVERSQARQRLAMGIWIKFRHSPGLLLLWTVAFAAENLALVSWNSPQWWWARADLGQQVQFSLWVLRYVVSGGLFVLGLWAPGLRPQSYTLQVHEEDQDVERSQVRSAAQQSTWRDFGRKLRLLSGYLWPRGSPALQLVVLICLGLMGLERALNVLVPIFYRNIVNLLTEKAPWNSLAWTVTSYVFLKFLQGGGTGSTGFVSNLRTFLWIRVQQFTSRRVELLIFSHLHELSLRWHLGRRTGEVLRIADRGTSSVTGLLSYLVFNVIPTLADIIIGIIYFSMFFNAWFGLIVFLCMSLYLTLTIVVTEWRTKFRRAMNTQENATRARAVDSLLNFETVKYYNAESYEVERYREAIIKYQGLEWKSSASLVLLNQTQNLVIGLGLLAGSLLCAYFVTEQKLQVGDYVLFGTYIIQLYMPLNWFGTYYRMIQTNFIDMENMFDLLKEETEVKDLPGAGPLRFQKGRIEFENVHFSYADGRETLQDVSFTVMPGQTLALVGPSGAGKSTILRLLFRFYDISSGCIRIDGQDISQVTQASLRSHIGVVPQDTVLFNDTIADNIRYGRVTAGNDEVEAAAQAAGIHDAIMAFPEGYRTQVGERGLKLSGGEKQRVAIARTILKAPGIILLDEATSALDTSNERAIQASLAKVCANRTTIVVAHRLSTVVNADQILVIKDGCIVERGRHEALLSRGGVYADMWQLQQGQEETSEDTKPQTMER
MEKK2wt confirm: modulators of MEK5 binding to wildtype MEKK2, confirmation, biochemical, single concentration, multiplex bead flow cytometry | shares compounds with MEKK3 PB1 HTS | Alexa488-MEK5 binding to MEKK2 WT; actives lie on both sides | binding response (% of control), % at 10 µM | 5,900 compounds, 2.4% hits; in the data active = binding response below about 16% or above about 210%; inactive = in between
MEKK2mut-MEK5: mutant MEKK2 PB1-MEK5 binding signal retest – biochemical, single concentration, multiplex bead flow cytometry, confirmation; shares compounds with MEKK3 PB1 HTS; Alexa488-MEK5 binding to MEKK2 mutant; percent response, % at 10 µM; 5,900 compounds, 2% hits; in the data active = percent response mostly above about 71%, no sharp cut-off; inactive = mostly below about 38%;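 note: higher means compound restores mutant binding toward wildtype level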
MEKK3 confirm: MEKK3 wild-type PB1 binding to MEK5, inhibitors, confirmation, biochemical, bead multiplex flow cytometry, single concentration, wildtype; shares compounds with MEKK3 PB1 HTS; Alexa488-MEK5 binding to MEKK3; stronger effect = lower value; binding response (% of control), % at 10 µM; 5,900 compounds, 1.8% hits;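 active = binding response below 72% of control, or above a set upper limit, though filed actives all read lower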;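 note: 100% = DMSO only wells and 0% = binding blocked by excess unlabeled MEK5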
An asterisk follows results filed as active; [ ] = dose if it differs, or a comment.

What do the screens show for `COc1ccc(CN2CCN(CCc3ccccc3)C(CCO)C2)c(Cl)c1OC` (stereo not given)?
MEKK3 PB1 HTS: 104; MEKK2mut PB1 HTS: 10; CRFR2-BP antag: 12; MEKK2 WT-MEK5: 103; CRFBP-R2 agonist: -1; ABCB6 inh MLPCN: 95

What do the screens show for `O=[N+]([O-])c1ccc2nc(SCc3cn4ccccc4n3)[nH]c2c1`?
MEKK3 PB1 HTS: 104; MEKK2mut PB1 HTS: 19; CRFR2-BP antag: 5; MEKK2 WT-MEK5: 102; CRFBP-R2 agonist: -1; ABCB6 inh MLPCN: 99

How did Cc1cc2c(=O)n(C)c(SCC(=O)Nc3ccc(F)cc3)nc2s1 do in these assays?
CRFR2-BP antag: 7; CRFBP-R2 agonist: -2; ABCB6 inh MLPCN: 95

Results for O=C(OCc1ccccc1)/C(=C/c1ccc(Cl)cc1)NC(=O)c1ccccc1Cl ?
MEKK3 PB1 HTS: 109; MEKK2mut PB1 HTS: 24*; CRFR2-BP antag: 2; MEKK2 WT-MEK5: 111; CRFBP-R2 agonist: 7; ABCB6 inh MLPCN: 102; MEKK2wt confirm: 102; MEKK2mut-MEK5: -5; MEKK3 confirm: 103

Results for COc1cc(/C=N/NC(=O)c2ccncc2)ccc1OC(=O)c1cccc(F)c1 ?
MEKK3 PB1 HTS: 108; MEKK2mut PB1 HTS: 8; CRFR2-BP antag: -16; MEKK2 WT-MEK5: 108; CRFBP-R2 agonist: 5; ABCB6 inh MLPCN: 98

How did CCCOc1ccc(C2C(C(=O)c3ccc(C)o3)=C(O)C(=O)N2CCN2CCOCC2)cc1OC (stereo not given) do in these assays?
MEKK3 PB1 HTS: 0.0*[inhibitor]; MEKK2mut PB1 HTS: -16; CRFR2-BP antag: -2; MEKK2 WT-MEK5: 0.0*[inhibitor]; CRFBP-R2 agonist: -1; ABCB6 inh MLPCN: 108; MEKK2wt confirm: 100; MEKK2mut-MEK5: -3; MEKK3 confirm: 103

What do the screens show for `CN1CCc2c(sc(/N=C/c3ccco3)c2C(N)=O)C1`?
MEKK3 PB1 HTS: 98; MEKK2mut PB1 HTS: 1; CRFR2-BP antag: 2; MEKK2 WT-MEK5: 93; CRFBP-R2 agonist: 22; ABCB6 inh MLPCN: 107

Results for CCC(C)n1c(SCc2ccccc2)nc2ccsc2c1=O (stereo not given) ?
MEKK3 PB1 HTS: 151*; MEKK2mut PB1 HTS: 1; CRFR2-BP antag: -22; MEKK2 WT-MEK5: 108; CRFBP-R2 agonist: 1; ABCB6 inh MLPCN: 98; MEKK2wt confirm: 96; MEKK2mut-MEK5: -1; MEKK3 confirm: 97

How did COc1ccc(OCc2n(CC(=O)OC3CC(C)CCC3C(C)C)c3ccccc3[n+]2C)cc1 (stereo not given) do in these assays?
MEKK3 PB1 HTS: 111; MEKK2mut PB1 HTS: 40; CRFR2-BP antag: -17; MEKK2 WT-MEK5: 162*; CRFBP-R2 agonist: -1; ABCB6 inh MLPCN: 96; MEKK2wt confirm: 158; MEKK2mut-MEK5: 29; MEKK3 confirm: 108

How did CCCNC(=O)CSc1nc2ccccc2c(=O)n1CCC do in these assays?
MEKK3 PB1 HTS: 128*; MEKK2mut PB1 HTS: -1; CRFR2-BP antag: 13; MEKK2 WT-MEK5: 112; CRFBP-R2 agonist: -2; ABCB6 inh MLPCN: 97; MEKK2wt confirm: 101; MEKK2mut-MEK5: 3; MEKK3 confirm: 104

How did Cc1cc(Nc2ccc(Cl)cc2)nc(-c2ccccc2O)n1 do in these assays?
MEKK3 PB1 HTS: 110; MEKK2mut PB1 HTS: 28*; CRFR2-BP antag: -9; MEKK2 WT-MEK5: 140*; CRFBP-R2 agonist: 3; ABCB6 inh MLPCN: 95; MEKK2wt confirm: 127; MEKK2mut-MEK5: 9; MEKK3 confirm: 105

Results for COc1ccc(-c2nn(-c3ccccc3)cc2/C=C/C(=O)OCC(=O)Nc2cccc(C#N)c2)cc1 ?
MEKK3 PB1 HTS: 130*; MEKK2mut PB1 HTS: 2; CRFR2-BP antag: -18; MEKK2 WT-MEK5: 104; CRFBP-R2 agonist: -1; ABCB6 inh MLPCN: 94; MEKK2wt confirm: 106; MEKK2mut-MEK5: 1; MEKK3 confirm: 105

How did Cc1nn(C)cc1/C=C(/C#N)C(N)=O do in these assays?
MEKK3 PB1 HTS: 149*; MEKK2mut PB1 HTS: 1; CRFR2-BP antag: -21; MEKK2 WT-MEK5: 109; CRFBP-R2 agonist: 4; ABCB6 inh MLPCN: 101; MEKK2wt confirm: 100; MEKK2mut-MEK5: -6; MEKK3 confirm: 99

What do the screens show for `CC1CCCN(c2nc3c(c(=O)[nH]c(=O)n3C)n2CCSc2nc3ccccc3o2)C1` (stereo not given)?
MEKK3 PB1 HTS: 82*[inhibitor]; MEKK2mut PB1 HTS: -13; CRFR2-BP antag: -55; MEKK2 WT-MEK5: 101; CRFBP-R2 agonist: 4; ABCB6 inh MLPCN: 87; MEKK2wt confirm: 108; MEKK2mut-MEK5: 10; MEKK3 confirm: 108

Results for OC(CNCCC(c1ccccc1)c1ccccc1)COc1ccccc1 (stereo not given) ?
MEKK3 PB1 HTS: 109; MEKK2mut PB1 HTS: 142*; CRFR2-BP antag: -10; MEKK2 WT-MEK5: 313*; CRFBP-R2 agonist: 2; ABCB6 inh MLPCN: 94; MEKK2wt confirm: 115; MEKK2mut-MEK5: 5; MEKK3 confirm: 105

How did O=C(NCc1ccco1)c1ccc2c(c1)OCCO2 do in these assays?
MEKK3 PB1 HTS: 101; MEKK2mut PB1 HTS: 2; CRFR2-BP antag: 12; MEKK2 WT-MEK5: 104; CRFBP-R2 agonist: 0; ABCB6 inh MLPCN: 87

What do the screens show for `CCOC(=O)Cn1nc(C)c([N+](=O)[O-])c1C`?
MEKK3 PB1 HTS: 97; MEKK2mut PB1 HTS: -11; CRFR2-BP antag: 6; MEKK2 WT-MEK5: 91; CRFBP-R2 agonist: 1; ABCB6 inh MLPCN: 100

How did COc1cccc(C(=O)N2CCN=C2SC)c1 do in these assays?
MEKK3 PB1 HTS: 58*[inhibitor]; MEKK2mut PB1 HTS: -4; CRFR2-BP antag: 0; MEKK2 WT-MEK5: 76; CRFBP-R2 agonist: -2; ABCB6 inh MLPCN: 102; MEKK2wt confirm: 99; MEKK2mut-MEK5: -5; MEKK3 confirm: 97

Results for O=C1C=C(c2ccccc2)OC(c2ccccc2)O1 (stereo not given) ?
MEKK3 PB1 HTS: 92; MEKK2mut PB1 HTS: -12; CRFR2-BP antag: -6; MEKK2 WT-MEK5: 96; CRFBP-R2 agonist: -2; ABCB6 inh MLPCN: 97
